Consider 47 compounds from PubChem BioAssay AID1851 (National Center for Advancing Translational Sciences (NCATS), 2009).

For orientation: AC50 means the concentration at which the activity in the assay is half-maximal.

Each structure is given as a SMILES string. Values joined by “and” are separate entries in the source; they are usually repeats but may differ in a detail not shown here. Identical values can stand only once. In all, about 16,000 compounds went through this assay and about 5,800 (36%) were called active. Another 23% or so got no clear call; they are omitted. Calls follow the shape of the dose curve; as a rule, active = well fitted curve in the direction sought with a large enough effect; inconclusive = small, poorly fitted or top-dose-only effect, or effect the other way; inactive = no such curve, though single readings can be large or run the other way. The list shows a part of the results. The source holds several records for some structures; these can differ, active in one and inactive in another.
% is scaled to controls: 0 for no effect and ±100 for the full control effect.

For this assay, the target named is Cytochrome P450 2C19 (Homo sapiens) (UniProt P33261). The assay can be described thus: Cytochrome panel assay with activity outcomes. The note with it: recombinant CYP, pro-luciferin dealkylation, luminescence, p450-cyp2c19; series mostly up to 57.1 µM; activity, negative = inhibition: at the top concentration.
Sequence of Cytochrome P450 2C19 (Homo sapiens) (P33261 whole entry, looked up): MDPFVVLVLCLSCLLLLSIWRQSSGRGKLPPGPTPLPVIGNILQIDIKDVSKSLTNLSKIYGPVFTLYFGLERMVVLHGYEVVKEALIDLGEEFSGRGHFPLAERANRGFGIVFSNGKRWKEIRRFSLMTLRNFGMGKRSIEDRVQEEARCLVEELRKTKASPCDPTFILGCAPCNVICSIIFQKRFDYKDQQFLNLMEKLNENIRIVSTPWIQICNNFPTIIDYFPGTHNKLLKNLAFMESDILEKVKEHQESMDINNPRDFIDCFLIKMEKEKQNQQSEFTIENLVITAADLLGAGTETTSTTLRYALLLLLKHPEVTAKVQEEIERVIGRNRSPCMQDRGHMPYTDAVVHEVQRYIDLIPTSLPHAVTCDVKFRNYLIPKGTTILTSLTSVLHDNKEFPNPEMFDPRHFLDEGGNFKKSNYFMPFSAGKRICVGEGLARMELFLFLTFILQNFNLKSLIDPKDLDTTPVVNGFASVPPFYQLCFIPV
For `O=C(O)c1nnsc1-c1ccc(-c2snnc2C(=O)O)cc1`, the activity, negative = inhibition is -40.8% [at 11.4 µM] (inactive).

For `N#Cc1c(SCC(N)=O)nsc1SCc1ccccc1Cl`, the AC50 is 1.12 µM (active).

`Cc1cc2c(ncn2Cc2ccccc2)c([N+](=O)[O-])c1C`: the half-maximal activity concentration (AC50) was 4.47 µM (active).

In the case of `CC(=O)N(/N=C1\Sc2ccccc2C1=O)c1ccccc1`, the half-maximal activity concentration (AC50) is 3.16 µM (active).

In the case of `COc1ccc(C2=NOC(C(=O)N3CCCc4ccccc43)C2)cc1` (configuration not stated), the half-maximal activity concentration (AC50) was 15.8 µM (active).

Consider `Cc1ccc(NC(=O)c2ccc(CSc3nnc(-c4ccncc4)n3C)cc2)cc1`, for which the “activity, negative = inhibition” value is 8.7% (inactive).

For `CN(C)c1cc(-c2cccc(NS(C)(=O)=O)c2)ncn1`, the “activity, negative = inhibition” value is -19% (inactive).

For `CC(C)Cn1cnc2c(Sc3c([N+](=O)[O-])ncn3C)nc(N)nc21`, the activity, negative = inhibition is 17.8% [at 11.4 µM] (inactive).

For `O=C1CCCC=C1[C@@H](O)CCOC(c1ccccc1)(c1ccccc1)c1ccccc1`, the half-maximal activity concentration (AC50) was 0.251 µM (active).

As for `CN(C)c1ncc2nc(-c3cccc(C#N)c3)c(=O)n(CCC#N)c2n1`, the “activity, negative = inhibition” value was 2.53% (inactive).

Consider `CS(=O)(=O)N1CC(C(=O)NC2CC2)Oc2ccc(Cl)cc21` (configuration not stated), for which the AC50 is 7.08 µM (active).

Turning to `COc1cc(C)c(Br)cc1S(=O)(=O)NCc1ccccc1`, the concentration at half-maximal activity (AC50) was 4.47 µM (active).

Consider `COc1cccc(/C(O)=C2/C(=O)C(=O)N(c3ccccn3)C2c2ccc(OC)c(OC)c2)c1` (configuration not stated), for which the AC50 entry was “inactive”.

Regarding `Cc1c(NC(=O)C2CCN(S(=O)(=O)c3ccc(Cl)cc3)CC2)c(=O)n(-c2ccccc2)n1C`, the “activity, negative = inhibition” value was -16.8% (inactive).

Turning to `O=C(COc1ccc(Cl)cc1)N(Cc1ccccc1)c1ccccn1`, the AC50 is 0.501 µM (active).

Take `O=C(Nc1ccc(-c2nc3ccccc3o2)cc1)c1ccc(N2CCOCC2)c([N+](=O)[O-])c1`: the AC50 was 5.01 µM (active).

For `COc1cccc(N2CCN(C(=O)Nc3ccc4c(c3)NC(=O)CO4)CC2)c1`, the “activity, negative = inhibition” value is -26.8% (inactive).

For the compound `NC(N)=NC(=O)Cc1c(Cl)cccc1Cl`, the half-maximal activity concentration (AC50) entry is “inactive and 251 nM (active)”.

As for `CSc1ccc2nnc(-c3cccc(F)c3)n2n1`, the concentration at half-maximal activity (AC50) was 15.8 µM (active).

For `CCC(C)NC(=O)c1c(C)cc(=O)oc1C` (configuration not stated), the “activity, negative = inhibition” value is 41.3% (inactive).

With `O=C(NNC(=O)c1ccccc1)C(=O)N1CCCCC1`, the AC50 result is “inactive”.

For the compound `Cc1noc(C)c1-c1ccc2ncnc(N3CCN(C)CC3)c2c1`, the “activity, negative = inhibition” value is -24.5% (inactive).

Take `N/N=C1/CC(=O)NC(=O)N1`: the activity, negative = inhibition is -9.46% [at 11.4 µM] (inactive).

On to `COC(=O)[C@@H]1CC[C@H](C)[C@@H](c2ccc(C)cc2)N1C(=O)c1ccc(/C=N\O[C@@H](C)c2cn([C@H]3COC[C@H]3O)nn2)cc1`, for which the “activity, negative = inhibition” value is -29.4% [at 11.4 µM] (inactive).

Regarding `Cc1nn(Cc2ccc(Cl)cc2)c(C)c1NC(=O)CSc1nc2c(c(C(F)(F)F)n1)CCc1ccccc1-2`, the half-maximal activity concentration (AC50) is 2.82 µM (active).

For the compound `COCC(=O)N1CCC2(CCN(Cc3ccccc3OC)CC2)CC1`, the “activity, negative = inhibition” value was 15.4% (inactive).

Take `CCC(C)(C)n1nnnc1C(c1cc2cc3c(cc2[nH]c1=O)OCO3)N1CCCCC1` (configuration not stated): the AC50 is 31.6 µM (active).

Consider `CCOc1cccc2cc(C(N)=O)c(=NCc3ccccc3)oc12`, for which the AC50 is 10 µM (active).

As to `COc1cc(C(=O)N2CCN(C(=O)c3ccccc3)CC2)cc(OC)c1OC`, the “activity, negative = inhibition” value is -7.85% (inactive).

On to `CCCCOC(=O)C1=C(C)Nc2ncnn2C1c1cc(OC)ccc1OC` (configuration not stated), for which the concentration at half-maximal activity (AC50) is 20 µM (active).

Turning to `CS(=O)(=O)Nc1ccc(S(=O)(=O)N2CCOCC2)cc1`, the “activity, negative = inhibition” value is 12.7% (inactive).

For the compound `N#Cc1cccc(-c2nc3cnc(Nc4ccccc4)nc3n(C[C@H]3CCCO3)c2=O)c1`, the “activity, negative = inhibition” value is 5.15% (inactive).

Turning to `CCOc1ccc(C2C(C(=O)O)c3ccccc3C(=O)N2CCN2CCOCC2)cc1` (configuration not stated), the “activity, negative = inhibition” value was 2.08% (inactive).

Turning to `CC(=O)NNc1nc2ccccc2s1`, the “activity, negative = inhibition” value is -2.18% (inactive).

As for `CCOC(=O)N1N=C(c2ccccc2)CC1(O)C(F)(F)F` (configuration not stated), the AC50 was 15.8 µM (active).

On to `CCCCc1ccc(NC(=S)NCc2cccs2)cc1`, for which the AC50 is 3.55 µM (active).

For `CC(C)NC(=O)N1CCCC2(CCN(C(=O)c3ccncc3)CC2)C1`, the “activity, negative = inhibition” value is -9.81% (inactive).

For `CCN(CC)c1ccc2cc(C(C)=O)c(=O)oc2c1`, the AC50 was 1.58 µM (active).

`O=C(Cc1ccc(Cl)cc1)NNC(=O)Nc1cccc2ccccc12`: the “activity, negative = inhibition” value is -29.4% (inactive).

In the case of `O=C(OCC(=O)c1cccs1)c1cccc(C(=O)OCC(=O)c2cccs2)n1`, the AC50 is 17.8 µM (active).

In the case of `CC1(C)S[C@@H]2[C@H](NC(=O)[C@@H](N)c3ccccc3)C(=O)N2[C@H]1C(=O)O[C@H]1OC(=O)c2ccccc21`, the activity, negative = inhibition was -21% [at 25.6 µM] (inactive).

With `Clc1ccc2[nH]cc(-c3nnnn3-c3ccccc3)c2c1`, the AC50 is 1.12 µM (active).

As for `COc1ccc(C(=O)O/N=C/c2ccc(S(=O)c3ccc(Cl)cc3)nc2)cc1` (configuration not stated), the concentration at half-maximal activity (AC50) was 14.1 µM (active).

Turning to `CO[C@@H]1COC(=O)C/C=C\[C@@H](C)COC(=O)[C@H](COCc2ccccc2)NC(=O)C/C=C\[C@H]1C`, the activity, negative = inhibition was -16.4% [at 11.4 µM] (inactive).

For `CC(=O)Nc1ccc(NC(=O)Cn2c(-c3ccc(F)cc3)cnc2SCC(=O)Nc2c(C)cccc2C)cc1`, the half-maximal activity concentration (AC50) was 1.58 µM (active).

For the compound `O=C(O)C(Sc1ccc(Cl)cc1)Sc1ccc(Cl)cc1`, the AC50 was 0.1 µM (active).

For the compound `CC1(C)Cc2c(ccc3ccccc23)C(=O)N1`, the concentration at half-maximal activity (AC50) was 10 µM (active).
